These results are taken from PubChem BioAssay (NCI).

Test systems include DU-145 prostate; K-562 leukemia; MALME-3M melanoma; MDA-MB-231 breast; RXF 393 renal; SF-268 CNS; SF-295 CNS; SF-539 CNS; UACC-257 melanoma; M14 melanoma.
Common to all, as to assay: NCI-60 one-dose screen, 48 h (100 = growth as untreated, 0 = no growth, -100 = all killed)
Conditions in all cases: 10 µM unless noted

Structures are written as SMILES. The panel holds about 83,000 compounds, 20% with a hit somewhere; the sample as a whole holds those more often.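 Cell lines were cultured in 96-well plates, exposed to a single compound concentration, and assessed for percent growth 48 hours later.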 Unmarked numbers belong to inactive results. Active and inactive are the calls of the source. Rule for the calls: active = growth percent below 10; inactive = the rest.

On to `Nc1ccn(C2OC(CO)C(O)C2F)c(=O)n1` (stereo not given), for which the growth in the assay on DU-145 prostate was 89.4%; in the assay with K-562 leukemia, 83.7%; with MALME-3M melanoma, 73%; in the assay on MDA-MB-231 breast, 89.2%; in the assay on RXF 393 renal it was 100%; with SF-268 CNS it was 86.3%. The growth in the assay with SF-295 CNS was 98.6%; with SF-539 CNS, 92.2%; with UACC-257 melanoma, 95.1%; in the assay on M14 melanoma, 65.4%.
`COC1C(=O)CCC2(CO2)C1(O)C1(C)OC1CCC(C)C` (stereo not given): the growth in the assay with DU-145 prostate is 48.7%; in the assay with K-562 leukemia, 47.6%; with MALME-3M melanoma, 103%; with MDA-MB-231 breast, 107%; with RXF 393 renal it was 69.5%; in the assay with SF-268 CNS, 74.6%. Besides, the growth in the assay on SF-295 CNS is 72.9%; in the assay on SF-539 CNS, 88%; in the assay on UACC-257 melanoma it was 39.9%; with M14 melanoma, 56.5%.
Regarding `S=C(NCc1ccccc1)N1CCC(CCCC2CCN(C(=S)NCc3ccccc3)CC2)CC1`, the growth is 105% in the assay with DU-145 prostate; 69.9% in the assay with K-562 leukemia; 104% in the assay on MALME-3M melanoma; 99.2% with MDA-MB-231 breast; 107% in the assay on RXF 393 renal; 93% with SF-268 CNS. Also, the growth is 97.7% in the assay with SF-295 CNS, 99.1% in the assay on SF-539 CNS, 100% with UACC-257 melanoma and 100% in the assay with M14 melanoma.
For the compound `CCNC(=O)OCCc1c2ccccc2nc2ccccc12`, the growth in the assay with DU-145 prostate is 122%; in the assay with K-562 leukemia, 88.2%; with MALME-3M melanoma it was 126%; with MDA-MB-231 breast, 119%; in the assay with RXF 393 renal, 97.4%; with SF-268 CNS, 109%. Also, the growth is 127% in the assay with SF-295 CNS, 109% with SF-539 CNS, 112% in the assay on UACC-257 melanoma and 120% in the assay on M14 melanoma.
On to `C/C(Cc1ccccc1)=N\O`, for which the growth in the assay on DU-145 prostate was 109%; with K-562 leukemia, 88.6%; in the assay on MALME-3M melanoma it was 110%; with MDA-MB-231 breast it was 113%; in the assay on RXF 393 renal, 112%; with SF-268 CNS it was 101%. Further, the growth is 117% with SF-295 CNS, 108% with SF-539 CNS, 107% in the assay with UACC-257 melanoma and 105% with M14 melanoma.
On to `CCN1CCCC(N2c3ccccc3Sc3ccccc32)C1` (stereo not given), for which the growth in the assay on DU-145 prostate was 94.1%; in the assay with K-562 leukemia, 91.8%; in the assay with MALME-3M melanoma, 92.1%; in the assay with MDA-MB-231 breast it was 76.5%; in the assay with RXF 393 renal, 104%; with SF-268 CNS it was 103%. For the same compound, the growth in the assay with SF-295 CNS is 107%; in the assay on SF-539 CNS it was 103%; in the assay with UACC-257 melanoma, 104%; in the assay with M14 melanoma it was 99.8%.
In the case of `CN1C(=O)NC(c2ccc(Cl)cc2)(c2ccc(Cl)cc2)C1=O`, the growth in the assay on DU-145 prostate was 102%; with K-562 leukemia it was 70.1%; with MALME-3M melanoma, 108%; in the assay on MDA-MB-231 breast it was 99.8%; in the assay on RXF 393 renal it was 62%; with SF-268 CNS, 102%. In addition, the growth is 102% in the assay on SF-295 CNS, 111% in the assay with SF-539 CNS, 118% in the assay with UACC-257 melanoma and 100% with M14 melanoma.
As to `CC12CCC3c4ccc(O)cc4CCC3C1CCC2=O` (stereo not given), the growth in the assay with DU-145 prostate is 112%; with K-562 leukemia, 93.9%; in the assay on MALME-3M melanoma it was 113%; in the assay with MDA-MB-231 breast it was 83.5%; in the assay with RXF 393 renal, 103%; in the assay with SF-268 CNS it was 99%. Besides, the growth in the assay with SF-295 CNS was 112%; with SF-539 CNS it was 96.6%; in the assay on UACC-257 melanoma, 93.8%; with M14 melanoma it was 102%.
Regarding `O=C(CCl)Nc1ccccc1SCc1cc(Cl)cc2c1OCOC2`, the growth was 101% in the assay on DU-145 prostate; 32.1% with K-562 leukemia; -69.1% (active) in the assay on MALME-3M melanoma; 88.6% with MDA-MB-231 breast; 77.1% in the assay with RXF 393 renal; 93.8% with SF-268 CNS. The growth in the assay with SF-295 CNS is 94%; in the assay with SF-539 CNS it was 93.5%; in the assay with UACC-257 melanoma, 101%; in the assay on M14 melanoma, 69.8%.
Regarding `C/C(=N\Nc1ccc([N+](=O)[O-])cc1[N+](=O)[O-])c1ccc(Br)cc1`, the growth in the assay on DU-145 prostate was 103%; in the assay on K-562 leukemia it was 98.7%; in the assay with MALME-3M melanoma, 107%; in the assay with MDA-MB-231 breast, 91.5%; in the assay on RXF 393 renal, 106%; in the assay with SF-268 CNS, 97.2%. Also, the growth in the assay on SF-295 CNS is 94.4%; with SF-539 CNS, 106%; in the assay on UACC-257 melanoma it was 87.9%; in the assay with M14 melanoma, 106%.
As for `CC1CN(CCO)CC(C)O1` (stereo not given), the growth is 107% in the assay on DU-145 prostate; 98.9% with K-562 leukemia; 99.7% in the assay with MALME-3M melanoma; 101% in the assay with MDA-MB-231 breast; 132% in the assay on RXF 393 renal; 99.7% in the assay with SF-268 CNS. In addition, the growth in the assay on SF-295 CNS is 104%; with SF-539 CNS, 98.4%; with UACC-257 melanoma, 105%; with M14 melanoma, 108%.
On to `S=C(Sc1ccc(Cl)cc1)Sc1ccc(Cl)cc1`, for which the growth in the assay on DU-145 prostate is 17.2%; with K-562 leukemia it was -44% (active); in the assay on MALME-3M melanoma, -52.8% (active); in the assay on MDA-MB-231 breast, -29.5% (active); with RXF 393 renal, -85.5% (active); with SF-268 CNS, -1.56% (active). Further, the growth was 66% with SF-295 CNS, 37.6% in the assay with SF-539 CNS, 88% in the assay on UACC-257 melanoma and -45.1% (active) in the assay with M14 melanoma.
As for `S=C=Nc1ccc2ccccc2c1`, the growth in the assay on DU-145 prostate was 107%; in the assay on K-562 leukemia, 96%; with MALME-3M melanoma, 102%; in the assay with MDA-MB-231 breast, 117%; in the assay with RXF 393 renal it was 110%; in the assay on SF-268 CNS, 108%. In addition, the growth in the assay with SF-295 CNS was 108%; with SF-539 CNS, 99.9%; with UACC-257 melanoma, 99.7%; with M14 melanoma, 103%.
For `CC(=O)C[n+]1ccc(C)cc1Sc1ccccc1C`, the growth was 98.1% in the assay with DU-145 prostate; 102% in the assay on K-562 leukemia; 102% in the assay with MALME-3M melanoma; 89.3% in the assay on MDA-MB-231 breast; 134% in the assay with RXF 393 renal; 93% with SF-268 CNS. The growth in the assay with SF-295 CNS was 96.8%; in the assay with SF-539 CNS, 88.5%; in the assay with UACC-257 melanoma, 97.8%; in the assay with M14 melanoma, 90.7%.
For the compound `OC(CBr)CCBr` (stereo not given), the growth with DU-145 prostate is 110%; in the assay with K-562 leukemia it was 100%; in the assay with MALME-3M melanoma, 85.6%; in the assay with MDA-MB-231 breast, 104%; in the assay on RXF 393 renal, 109%; in the assay on SF-268 CNS, 104%. In addition, the growth in the assay on SF-295 CNS is 94%; with SF-539 CNS, 96.3%; in the assay with UACC-257 melanoma, 87.8%; with M14 melanoma, 104%.
